# Bioassay records as filed in PubChem.
# An excerpt weighted towards active compounds, which were near 9% of everything screened.
# IMPase inh: IMPase inhibition in cells; 120,000 tested, under 10 active; AID 901; CHO-M1 cells, IP1 accumulation, HTRF TR-FRET ratio; inhibition (IP1 accumulation), % at 46.1 µM; active means well fitted curve in the direction sought with a large enough effect in the signal ratio, not every such curve was filed as active; inconclusive means small, poorly fitted or top-dose-only effect, or a change in a side signal; inactive means no such curve, though single readings can be large or run the other way; the % refers to the signal ratio;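 further: cells stimulated with carbachol in lithium chloride buffer; plate controls were DMSO basal wells for no effect and reference inhibitor wells for full effect; higher means more IMPase inhibition seen as more IP1 and lower FRET ratio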
# Target sequence (P97697 whole entry, looked up): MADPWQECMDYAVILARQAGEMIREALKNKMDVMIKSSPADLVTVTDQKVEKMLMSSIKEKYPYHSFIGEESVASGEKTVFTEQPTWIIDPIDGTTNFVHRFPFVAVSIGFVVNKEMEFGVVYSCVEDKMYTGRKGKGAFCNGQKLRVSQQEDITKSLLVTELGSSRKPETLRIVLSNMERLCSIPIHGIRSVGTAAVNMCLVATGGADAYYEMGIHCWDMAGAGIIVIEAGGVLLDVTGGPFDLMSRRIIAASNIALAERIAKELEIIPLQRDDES
#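 Carbachol-driven Gq signalling in CHO-M1 cells (2000/well) generates IP1. Compounds that block IMPase raise IP1 and so reduce the FRET signal from Eu-anti-IP1 and d2-IP1 after a 10 min room-temperature lysis.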
# HPGD inh: HPGD (human) dehydrogenase inhibition. P15428. purified HPGD, NADH fluorescence kinetic, PGE2 substrate. 150,000 compounds, 4.3% hits. Potency, µM, for the others: top-dose activity change, negative = inhibition, most hits filed as inhibitors; further: potency means the concentration at half of the fitted maximal effect
#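 20 nM HPGD preincubated 15 min at room temperature with compound in 50 mM Tris-HCl pH 8, 0.01% Tween 20. Started with 1 mM NAD+ and 30 uM prostaglandin E2; NADH fluorescence (360/450 nm) read 5 times over 30-s intervals, last minus first.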
# ALDH1A1 block: inhibitors of human aldehyde dehydrogenase 1A1 | Purified ALDH1A1, NADH fluorescence, propionaldehyde substrate | 220,000 compounds, 7.3% hits | Potency, µM (titrated, usually from 75.3 µM), for inactives: at the highest dose activity, negative = inhibition, hits mostly inhibitors | AID 1030;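 further: potency means the concentration at half of the fitted maximal effect; plate controls were no enzyme wells and a reference inhibitor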
# Numbers without * were called inactive; ? = inconclusive; / = no result given; [ ] = remark or other dose. Unless noted, the call rests on the fitted dose curve; in most records, active means well fitted inhibition curve with a large enough effect (not every such curve was filed as active); inconclusive means small, poorly fitted or top-dose-only effect, or another doubt; inactive means no such curve, though single readings can be large or run the other way. Unless noted, on the % scale 0 is the no-effect control and ±100 the full control effect.
SMILES,IMPase inh,HPGD inh,ALDH1A1 block
COc1ccccc1NC(=O)CC1SC(=N)N(c2ccccc2)C1=O (stereo not drawn),/,/,-6%
O=Cc1cccc(Br)c1,/,-8%,?
COc1ccc(CCNC(=O)c2cccs2)cc1OC,/,/,10%
CC(C)c1ccc(C(=O)CC2(O)C(=O)N(CN3CCOCC3)c3ccccc32)cc1 (stereo not drawn),3,-9%,?
C/C(Nc1ccccc1)=C(/C#N)C(N)=O,-9,-12%,1%
COC(=O)C1=C(C)Nc2ncnn2C1c1ccc(OCc2ccccc2)cc1 (stereo not drawn),-5,-26%,-2%
O=C(COc1ccc(S(=O)(=O)N2CCCCC2)cc1)NCc1ccncc1,12,-14%,22µM*
CC(C)c1ccc(/C=C/C(=O)NCCC2=CCCCC2)cc1,13,-25%,4.5µM*
O=C(CNS(=O)(=O)/C=C/c1ccccc1)OC1CCOC1=O (stereo not drawn),/,/,-1%
C[C@H](CCC(=O)O)[C@H]1CC[C@@H]2[C@H]3[C@@H](C[C@@H](O)[C@]21C)[C@]1(C)CC[C@H](O)C[C@@H]1C[C@@H]3O,/,-2%,1%[13.5 µM]
CC1=C(C(=O)OC2CCCCC2)C(c2cccnc2)n2nnnc2N1 (stereo not drawn),/,-28%,10%
COc1ccc(C(=O)Nc2cccc(C(C)=O)c2)cc1S(=O)(=O)N1CCOCC1,-2,-1%,-9%
N#CC(=C1CCCC1)c1nc(-c2ccccc2)cs1,8,-13%,-11%
COC(=O)C1=C(C)Nc2nnnn2C1c1cccnc1 (stereo not drawn),-2,35µM*,-7%
CCOC(=O)c1c(NC(=O)CSC2=NN3CCCC(=O)N=C3S2)sc2c1CCCCC2,/,-12%,?
Cc1cc(NS(=O)(=O)c2ccc(NC(=O)/C=C/c3ccc(C)o3)cc2)nc(C)n1,/,/,3.5µM*
Cc1cccc(NC(=S)NNC(=O)Cc2ccccc2)c1,2,-18%,40µM*
CN(C(=S)Nc1ccc(Oc2ccccc2)cc1)c1ccc(O)cc1,/,?,2.2µM*
CN(C)S(=O)(=O)c1cccc(NC(=S)Nc2ccc3cn[nH]c3c2)c1,/,/,22µM*
C=CCn1c(COc2ccc(Cl)cc2)nnc1SCC(=O)Nc1ccc(S(N)(=O)=O)cc1,/,-10%,2%
CCN(CC)c1nc(N)c2c(N)nc3c(c2c1C#N)CC(c1ccccc1)O3 (stereo not drawn),-3,?,?
CC(C)N1CCN(Cc2ccc(C#CCCO)cc2)CC1CCO (stereo not drawn),/,/,9%
CN(Cc1ccccc1)C(=O)CSc1nc2ccccc2c(=O)n1Cc1ccco1,-3,-26%,7.9µM*
O=C(NC1CCc2ccccc21)C1CCN(S(=O)(=O)c2ccc(Cl)cc2)CC1 (stereo not drawn),3,-20%,7%
CC(NC(=O)NC1CCCCC1)C(c1cccs1)N1CCOCC1 (stereo not drawn),-7,-5%,4%
SMILES,IMPase inh,HPGD inh,ALDH1A1 block
COCC(C)NC(C(=O)Nc1cccc(C(C)=O)c1)c1ccccc1 (stereo not drawn),/,/,14µM*
O=[N+]([O-])c1cc(/C=N/N/C(=N/c2ccccn2)c2ccccn2)ccc1O,/,/,-5%
COc1cccc(CC(=O)Nc2nccs2)c1,4,-16%,-10%
CCCNC(=O)NS(=O)(=O)c1ccc(Cl)cc1,0,-6%,-5%
NC(=O)C1=C[C@@H](c2ccc(Br)cc2)C[C@@H](OCc2ccc(CO)cc2)O1,/,/,2%
COC(=O)c1c(-c2ccc(C(C)(C)C)cc2)csc1NC(=O)C1C2CCC(O2)C1C(=O)O (stereo not drawn),/,3.2µM*,5µM*
CCOC(=O)C1CC(c2ccccc2)=NNC1=O (stereo not drawn),/,/,-7%
COc1ccc(S(=O)(=O)N=Nc2c(O)[nH]c3ccccc23)cc1,/,/,25µM*
O=C(CSc1ncnc2ccccc12)Nc1ccc2c(c1)OCO2,4,-7%,11µM*
CCN(CC)CCCN1C(=O)C(=O)/C(=C(/O)c2ccc3c(c2)CC(C)O3)C1c1cccnc1 (stereo not drawn),-1,-4%,1%
COc1ccc(/C=N/N(Cc2ccccc2)c2ccccc2)cc1O,/,/,-4%
COc1ccc(/C=C2\CN(Cc3ccccc3)C/C(=C\c3ccc(OC)cc3OC)C2=O)c(OC)c1,-6,-14%,18µM*
COc1ccc(-c2nc3cnc(Oc4ccccc4)nc3n(CCC#N)c2=O)cc1,/,/,10%
O=C(OCC(=O)c1c[nH]c2ccccc12)c1cc2ccccc2cc1O,/,-16%,5%
Cc1ccc(C(=O)n2ncn(C)c2=S)cc1,/,/,6.3µM*
COc1cccc(CN2CCN(c3ncccn3)CC2)c1,10,-8%,?
COc1ccc2c(c1)O[C@@H](c1cccc(C(F)(F)F)c1)[C@H](OC(=O)Nc1ccc(C)c(Br)c1)C2=O,/,-2%,2%
CCC(=O)N(Cc1cc2ccc(C)cc2n2nnnc12)C1CCCCC1,-9,-3%,5µM*
